This is an account of results in PubChem BioAssay (NCI).

Molecules are shown by their SMILES. Where “and” joins values, the source holds several entries; their conditions need not be identical. Equal values may be shown once. Compounds without any hit were thinned out: in the full panel of roughly 83,000, 20% have a hit.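 Interpretation: 100, growth as untreated; towards 0, rising growth inhibition; 0, no net growth; 0 to -100, cell death. Compounds scoring below 10 were considered active.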 Calls of active or inactive are those of the source.

What all share (assay): NCI-60 one-dose screen, 48 h (100 = growth as untreated, 0 = no growth, -100 = all killed)
Experiment [1] relates to NCI-H226 lung. Conditions: 10 µM.
The subject of experiment [2] is NCI-H322M lung. The conditions noted are these: 10 µM.
The test system of experiment [3] is HOP-62 NSCLC. Conditions: 10 µM.
Experiment [4] concerns NCI-H460 lung. Conditions: 10 µM.
Experiment [5] relates to HOP-92 NSCLC. The conditions noted are these: 10 µM.
The test system of experiment [6] is NCI-H522 lung. The conditions noted are these: 10 µM unless noted.
Experiment [7] concerns A549/ATCC NSCLC. Conditions: 10 µM.
Experiment [8] relates to 786-0 renal. The conditions noted are these: 10 µM.
Experiment [9] concerns COLO 205 colon. Conditions: 10 µM.
Experiment [10] deals with DU-145 prostate. The conditions noted are these: 10 µM unless noted.
Experiment [11] concerns K-562 leukemia. The conditions noted are these: 10 µM.
Experiment [12] has as its system MALME-3M melanoma. Conditions: 10 µM.
The subject of experiment [13] is MDA-MB-231 breast. Conditions: 10 µM.
Experiment [14] has as its system RXF 393 renal. Conditions: 10 µM unless noted.
The test system of experiment [15] is SF-268 CNS. Conditions: 10 µM.
Experiment [16] relates to SF-295 CNS. Conditions: 10 µM.
Experiment [17] deals with UACC-257 melanoma. Conditions: 10 µM.
The test system of experiment [18] is SF-539 CNS. Conditions: 10 µM.
Experiment [19] concerns M14 melanoma. The conditions noted are these: 10 µM.

On to `O=[N+]([O-])C1=C(c2ccccc2)SC=C(c2ccccc2)S1`, for which the growth was 74% (inactive) in experiment [1]; 92.4% (inactive) in [2]; 74.1% (inactive) in experiment [3]; 67.3% (inactive) in experiment [4]; 65.9% (inactive) in experiment [5]; 42% (inactive) in experiment [6]. In addition, the growth in experiment [7] was 62.4% (inactive); in experiment [8], 95.4% (inactive); in [9], 86.9% (inactive); in experiment [10], 75.2% (inactive); in experiment [11], 72.7% (inactive); in [12], 54.5% (inactive). Moreover, the growth was 69.3% (inactive) in experiment [13]; 54.2% (inactive) in [14]; 97.9% (inactive) in [15]; 93.7% (inactive) in experiment [16]; 51.3% (inactive) in experiment [17].

Regarding `COc1ccc(CC(=O)c2ccc(O)cc2O)cc1`, the growth in experiment [1] was 133% (inactive); in experiment [2] it was 122% (inactive); in experiment [3], 88.4% (inactive); in [4], 115% (inactive); in [5], 94.4% (inactive); in experiment [6] it was 4.52% (active). Also, the growth in experiment [7] was 109% (inactive); in experiment [8], 96.5% (inactive); in experiment [9], 207% (inactive); in experiment [10] it was 138% (inactive); in experiment [11], 98.7% (inactive); in [12], 128% (inactive). In addition, the growth in experiment [13] is 117% (inactive); in [14], 144% (inactive); in [15], 132% (inactive); in experiment [16], 113% (inactive); in experiment [18], 99.3% (inactive); in [17], 119% (inactive). Also, the growth in experiment [19] was 103% (inactive).

`CS(=O)(=O)OC1CC(n2ccc(=O)[nH]c2=O)OC1COC(c1ccccc1)(c1ccccc1)c1ccccc1` (stereo not drawn): the growth in experiment [1] is 104% (inactive); in experiment [2] it was 89.1% (inactive); in experiment [3], 106% (inactive); in experiment [4], 112% (inactive); in experiment [6], 86.1% (inactive); in [7], 101% (inactive). Further, the growth in experiment [10] was 99.8% (inactive); in experiment [11], 98.5% (inactive); in experiment [12], 91.9% (inactive); in [13], 106% (inactive); in [14], 105% (inactive); in experiment [15], 103% (inactive). Moreover, the growth was 110% (inactive) in experiment [16], 105% (inactive) in experiment [18], 102% (inactive) in experiment [17] and 88.7% (inactive) in experiment [19].

On to `Cc1cc(O)c(C(C)C)cc1Cl`, for which the growth in experiment [1] is 96.7% (inactive); in experiment [2], 96.9% (inactive); in [3], 95.7% (inactive); in experiment [4], 99.1% (inactive); in experiment [5], 99.9% (inactive); in experiment [6], 101% (inactive). For the same compound, the growth in experiment [8] is 101% (inactive); in experiment [9], 107% (inactive); in [10], 101% (inactive); in experiment [11], 96.8% (inactive); in experiment [12], 109% (inactive); in [13], 104% (inactive). Besides, the growth in experiment [14] was 120% (inactive); in experiment [15], 99.3% (inactive); in experiment [16] it was 100% (inactive); in [18], 105% (inactive).

In the case of `NNc1c2ccccc2nc2ccccc12`, the growth in experiment [1] is 48.5% (inactive); in [2] it was 75.9% (inactive); in experiment [3], 64.6% (inactive); in [4] it was 10% (inactive); in experiment [5] it was 88.1% (inactive); in [6], 33.2% (inactive). Further, the growth was 23.6% (inactive) in [7]; 34.2% (inactive) in [8]; 67.6% (inactive) in experiment [9]; 66% (inactive) in experiment [10]; 49.2% (inactive) in [11]; 62.5% (inactive) in experiment [12]. For the same compound, the growth was 65.2% (inactive) in experiment [13]; 72.8% (inactive) in experiment [14]; 50.1% (inactive) in experiment [15]; 42.8% (inactive) in experiment [18]; 34.9% (inactive) in experiment [17].

Consider `OC(CN1CCCC2CCCCC21)c1cc2ccccc2c2ccccc12` (stereo not drawn), for which the growth in experiment [1] is 39.3% (inactive); in experiment [2], 49.4% (inactive); in experiment [3], 11.2% (inactive); in [4], 7.08% (active); in experiment [5] it was 25.1% (inactive); in [6] it was 80.1% (inactive). The growth is 51.5% (inactive) in [7]; -11.6% (active) in experiment [8]; -73.2% (active) in experiment [9]; 40.3% (inactive) in experiment [10]; -14.4% (active) in [11]; 17.7% (inactive) in [12]. Also, the growth in experiment [13] is -11.2% (active); in experiment [15], 45.7% (inactive); in experiment [16], -3.44% (active); in experiment [18], 27.8% (inactive); in experiment [17], 22.7% (inactive).

As for `C[n+]1c2cc(N)ccc2cc2ccc(N)cc21`, the growth was -14.9% (active) [middle of 4 runs] in [1]; 43.9% (inactive) and 8.02% (active) and -29.2% (active) in experiment [5]; -62% (active) and -11.9% (active) and -51.7% (active) in [12]; 14.5% (inactive) [middle of 4 runs] in experiment [13]; -34.2% (active) and 5.66% (active) and -8.06% (active) in [14]; 10.8% (inactive) and 19.8% (inactive) and -3.57% (active) in experiment [18].
